The values that follow come from PubChem BioAssay.

Molecules are shown by their SMILES. Active and inactive are the calls of the source.

Assay [1] has as its system PRMT1 (protein arginine N-methyltransferase 1). The assay is described as follows: PRMT1 binders on small-molecule microarrays, primary screen, biochemical, small-molecule microarray, 635 nm fluorescence (AID 1088).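 Also: binding of Prmt1 protein to compounds spotted on small-molecule microarray slides.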 The conditions noted are these: small-molecule microarray binding, higher = more signal.
A short description of assay [2]: yeast growth modulation, basal conditions, primary screen, YJM789 clinical isolate, OD600, 24 h (AID 1089).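 Also: growth of clinical yeast isolate S. cerevisiae YJM 789 seeded 1000 cells per well; test concentration not given here.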 The conditions noted are these: S. cerevisiae YJM789 growth, higher = more signal, called active from +8 up or from −8 down.
Assay [3] is described as follows: fission yeast growth modulation, primary screen, strain 972, OD600, 24 h, no modulator (AID 1090).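 Also: basal condition with compound alone and no growth modifier present; test concentration not given here.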 To be noted: S. pombe 972 growth, higher = more signal, called active from +8 up or from −8 down.
A short description of assay [4]: S. cerevisiae growth modulation with rapamycin, primary screen, strain BY4716, OD600, 96 h (AID 1091). Also: test concentration not given here. The conditions noted are these: higher = more signal, called active from +8 up or from −8 down.
The target in assay [5] is Torsin-1A-interacting protein 2 (Homo sapiens) (UniProt Q8NFQ8). Description: LULL1 binders on small-molecule microarray, primary screen, cell lysate, human LULL1 lysate, 635/667 nm fluorescence (AID 1092).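 Also: probe is lysate of COS7 cells overexpressing human LULL1; score merges per-feature 667 nm fluorescence with signal-to-noise.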 The conditions noted are these: hLULL1 lysate binding, 635 nm fluorescence, higher = more signal.
Assay [6] can be described thus: E. coli growth modulation, two-sided OD650, primary screen, E. coli filamentation project, strain DRC41, 24 h (AID 1093).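 Also: MC1000 strain lacking acrAB efflux and sulA so SOS filamentation is blocked; test concentration not given here.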 To be noted: OD650, 24 h, higher = more signal, called active from +8 up or from −8 down.
Assay [7] can be described thus: small-molecule microarray binders of probe aLefty2, primary screen, biochemical, biotinylated probe, 635/667 nm fluorescence (AID 1094).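 Also: score merges spot fluorescence near 667 nm with spot signal-to-noise ratio.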 The conditions noted are these: higher = more signal.
Assay [8] has as its system Noggin (protein binding on small-molecule microarray). Description: Noggin binders on small-molecule microarray, primary screen, biochemical, 635/667 nm fluorescence (AID 1095).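 Also: score merges 667 nm feature fluorescence with signal to noise over triplicate slides.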 The conditions noted are these: 635 nm fluorescence, higher = more signal.
In assay [9] the target is Neurogenic locus notch homolog protein 3 (Homo sapiens) (UniProt Q9UM47). The assay is described as follows: NOTCH3 binders on small-molecule microarray, primary screen, biochemical, 635/667 nm fluorescence (AID 1096). The conditions noted are these: NOTCH3 binding, 635 nm fluorescence, higher = more signal.
The nature of assay [10]: small-molecule microarray binders of probe aEGFR, primary screen, biochemical, biotinylated probe, 635/667 nm fluorescence (AID 1097).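 Also: probe is a biotinylated anti-EGFR antibody binding compounds printed on slides; score combines fluorescence near 667 nm and signal to noise of each spot.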 The conditions noted are these: higher = more signal.
For assay [11], the system named is Plasmodium falciparum Sir2 (PF13_0152, Sir2A). Description: pfSir2 binders on small-molecule microarrays, primary screen, biochemical, small-molecule microarray, 635 nm fluorescence (AID 1098).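 Also: score merges spot fluorescence intensity with its signal-to-noise ratio.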 To be noted: small-molecule microarray binding, fluorescence 635 nm; higher = more signal.
Assay [12] in a line: small-molecule microarray binders of probe aDKK1, primary screen, biochemical, biotinylated probe, 635/667 nm fluorescence (AID 1099).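 Also: score merges 667nm spot fluorescence with signal to noise across triplicate slides; reference of the scale not given here.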 To be noted: higher = more signal.
Assay [13] is described as follows: small-molecule microarray binders of probe aCHRDL2, primary screen, biochemical, biotinylated probe, 635/667 nm fluorescence (AID 1100). To be noted: higher = more signal.
The nature of assay [14]: splicing luciferase reporter signal modulators, primary screen, spliceosome inhibition project, cell-based, HEK293, splice +/- reporter (AID 1101).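 Also: HEK293 cells carrying a splicing-competent luciferase reporter gene; test concentration not given here.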 To be noted: luminescence, 24 h, higher = more signal, called active from +8 up or from −8 down. For orientation: Reporter assays use an easily measured gene product as a stand-in for the process of interest.
Assay [15] addresses Fibroblast growth factor 10 (Homo sapiens) (UniProt O15520). The assay is described as follows: FGF10 binders on small-molecule microarrays, primary screen, biochemical, small-molecule microarray, 635 nm fluorescence (AID 1102). The conditions noted are these: FGF10 binding, fluorescence 635 nm, higher = more signal.
The test system of assay [16] is glycogen synthase kinase-3 (GSK3A per assay name; protocol says GSK3B). Description: GSK3 binders on small-molecule microarrays, primary screen, biochemical, small-molecule microarray, 635 nm fluorescence, GSK3A (AID 1103). Also: the record names both GSK3A and GSK3B. To be noted: small-molecule microarray binding, fluorescence 635 nm; higher = more signal.
The target of assay [17] is Epidermal growth factor receptor (Homo sapiens) (UniProt P00533). Description: EGFR binders on small-molecule microarrays, primary screen, biochemical, small-molecule microarray, 635 nm fluorescence (AID 1104).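 Also: score merges 667 nm emission intensity with spot signal to noise over triplicate slides.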 The conditions noted are these: EGFR binding, higher = more signal.
The target of assay [18] is Follistatin-related protein 3 (Homo sapiens) (UniProt O95633). Description: FSTL3 binders on small-molecule microarrays, primary screen, biochemical, small-molecule microarray, 635 nm fluorescence (AID 1105).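 Also: score merges emission near 667 nm and signal to noise per printed spot across three slides.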 To be noted: FSTL3 binding, higher = more signal.
The target in assay [19] is Dickkopf-related protein 1 (Homo sapiens) (UniProt O94907). The assay is described as follows: DKK1 binders on small-molecule microarrays, primary screen, biochemical, small-molecule microarray, 635 nm fluorescence scan (AID 1106).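 Also: score merges emission near 667 nm with signal to noise over three replicate slides.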 The conditions noted are these: DKK1 binding, higher = more signal.
Assay [20] concerns Inhibin beta A chain (activin A). Description: INHBA (activin A) binders on microarrays, primary screen, biochemical, small-molecule microarray, 635 nm fluorescence scan (AID 1107).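 Also: mouse activin A protein probed at 4.33 µg/mL on printed slides; score merges bound-protein fluorescence near 667 nm with spot signal-to-noise.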 To be noted: small-molecule microarray binding, higher = more signal.

Chain of Dickkopf-related protein 1 (Homo sapiens) (O94907 whole entry, looked up): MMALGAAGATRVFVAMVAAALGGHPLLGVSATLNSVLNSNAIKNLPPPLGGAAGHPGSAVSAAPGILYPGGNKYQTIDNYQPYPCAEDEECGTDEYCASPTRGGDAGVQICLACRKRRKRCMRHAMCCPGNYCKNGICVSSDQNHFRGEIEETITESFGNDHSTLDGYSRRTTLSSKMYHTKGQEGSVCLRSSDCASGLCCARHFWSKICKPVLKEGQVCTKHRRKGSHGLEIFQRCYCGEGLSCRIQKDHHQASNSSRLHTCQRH
Chain of Fibroblast growth factor 10 (Homo sapiens) (O15520 whole entry, looked up): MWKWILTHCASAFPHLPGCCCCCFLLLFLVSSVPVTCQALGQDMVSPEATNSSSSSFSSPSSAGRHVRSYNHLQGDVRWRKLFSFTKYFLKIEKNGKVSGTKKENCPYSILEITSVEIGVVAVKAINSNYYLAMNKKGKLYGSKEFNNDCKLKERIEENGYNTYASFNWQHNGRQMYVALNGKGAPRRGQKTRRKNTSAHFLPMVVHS
Chain of Follistatin-related protein 3 (Homo sapiens) (O95633 whole entry, looked up): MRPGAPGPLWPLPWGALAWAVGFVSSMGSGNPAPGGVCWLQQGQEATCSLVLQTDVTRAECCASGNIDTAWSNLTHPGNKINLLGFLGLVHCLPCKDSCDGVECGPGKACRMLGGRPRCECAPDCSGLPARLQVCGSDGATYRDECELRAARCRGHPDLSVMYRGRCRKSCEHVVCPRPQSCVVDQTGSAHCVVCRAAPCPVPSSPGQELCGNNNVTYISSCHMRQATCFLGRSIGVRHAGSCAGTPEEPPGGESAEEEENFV
Chain of Neurogenic locus notch homolog protein 3 (Homo sapiens) (Q9UM47 whole entry, looked up): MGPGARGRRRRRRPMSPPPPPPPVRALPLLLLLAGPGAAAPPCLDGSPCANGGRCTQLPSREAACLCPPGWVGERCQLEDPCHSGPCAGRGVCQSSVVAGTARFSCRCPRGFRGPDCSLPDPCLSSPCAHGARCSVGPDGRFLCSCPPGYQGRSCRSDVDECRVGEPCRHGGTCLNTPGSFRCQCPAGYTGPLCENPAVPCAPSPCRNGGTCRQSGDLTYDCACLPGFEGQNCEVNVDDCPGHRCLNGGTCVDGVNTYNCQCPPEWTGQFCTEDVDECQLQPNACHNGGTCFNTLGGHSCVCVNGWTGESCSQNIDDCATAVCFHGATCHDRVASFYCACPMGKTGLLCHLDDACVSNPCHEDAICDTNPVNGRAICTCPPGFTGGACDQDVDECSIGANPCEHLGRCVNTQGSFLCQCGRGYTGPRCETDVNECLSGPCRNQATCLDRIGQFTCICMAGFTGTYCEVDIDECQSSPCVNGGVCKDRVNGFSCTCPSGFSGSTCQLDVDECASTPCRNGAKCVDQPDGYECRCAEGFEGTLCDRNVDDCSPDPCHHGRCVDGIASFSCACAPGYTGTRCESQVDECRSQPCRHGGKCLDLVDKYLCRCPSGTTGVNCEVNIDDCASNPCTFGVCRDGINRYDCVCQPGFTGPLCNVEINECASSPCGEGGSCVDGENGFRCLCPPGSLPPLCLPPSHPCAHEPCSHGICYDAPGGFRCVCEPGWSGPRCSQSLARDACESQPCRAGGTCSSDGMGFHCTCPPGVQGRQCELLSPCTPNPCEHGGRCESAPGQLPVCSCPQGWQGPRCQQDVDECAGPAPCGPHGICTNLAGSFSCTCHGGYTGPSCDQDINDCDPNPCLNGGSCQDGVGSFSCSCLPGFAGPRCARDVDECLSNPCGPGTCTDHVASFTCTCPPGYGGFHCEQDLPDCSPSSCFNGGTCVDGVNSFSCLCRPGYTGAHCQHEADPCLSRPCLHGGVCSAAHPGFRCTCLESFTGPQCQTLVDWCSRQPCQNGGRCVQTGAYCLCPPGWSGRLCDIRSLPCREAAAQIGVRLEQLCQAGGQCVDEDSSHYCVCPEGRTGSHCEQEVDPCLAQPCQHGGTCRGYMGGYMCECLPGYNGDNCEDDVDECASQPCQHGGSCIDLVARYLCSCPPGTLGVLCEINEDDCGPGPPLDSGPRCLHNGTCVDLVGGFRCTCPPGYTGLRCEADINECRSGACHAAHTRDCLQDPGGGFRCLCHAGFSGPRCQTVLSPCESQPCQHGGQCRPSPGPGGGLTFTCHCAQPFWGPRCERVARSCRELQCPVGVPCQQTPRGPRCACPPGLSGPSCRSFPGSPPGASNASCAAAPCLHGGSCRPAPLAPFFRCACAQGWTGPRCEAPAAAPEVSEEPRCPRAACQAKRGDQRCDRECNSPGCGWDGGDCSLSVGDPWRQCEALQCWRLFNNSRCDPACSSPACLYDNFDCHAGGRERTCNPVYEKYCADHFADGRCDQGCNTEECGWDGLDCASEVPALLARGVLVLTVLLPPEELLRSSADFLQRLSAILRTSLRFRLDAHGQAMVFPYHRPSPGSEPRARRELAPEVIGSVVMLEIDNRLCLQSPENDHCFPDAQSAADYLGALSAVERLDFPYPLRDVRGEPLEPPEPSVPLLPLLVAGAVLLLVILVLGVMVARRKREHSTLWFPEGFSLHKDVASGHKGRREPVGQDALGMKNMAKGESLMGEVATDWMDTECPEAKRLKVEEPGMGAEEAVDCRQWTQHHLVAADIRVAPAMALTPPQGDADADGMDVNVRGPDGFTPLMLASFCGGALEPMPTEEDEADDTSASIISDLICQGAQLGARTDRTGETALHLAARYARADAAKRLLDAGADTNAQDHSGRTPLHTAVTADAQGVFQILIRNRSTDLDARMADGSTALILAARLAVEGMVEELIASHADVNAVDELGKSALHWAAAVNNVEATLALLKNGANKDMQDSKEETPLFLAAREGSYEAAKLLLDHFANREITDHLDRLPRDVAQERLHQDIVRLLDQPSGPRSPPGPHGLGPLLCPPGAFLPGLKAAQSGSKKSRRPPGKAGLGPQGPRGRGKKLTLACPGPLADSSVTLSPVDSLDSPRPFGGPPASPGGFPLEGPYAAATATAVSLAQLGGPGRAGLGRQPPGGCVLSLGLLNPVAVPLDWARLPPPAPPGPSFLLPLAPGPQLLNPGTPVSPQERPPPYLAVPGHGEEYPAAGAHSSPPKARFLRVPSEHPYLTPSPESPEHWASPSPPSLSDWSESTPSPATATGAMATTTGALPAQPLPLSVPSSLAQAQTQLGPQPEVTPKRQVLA
Chain of Torsin-1A-interacting protein 2 (Homo sapiens) (Q8NFQ8 whole entry, looked up): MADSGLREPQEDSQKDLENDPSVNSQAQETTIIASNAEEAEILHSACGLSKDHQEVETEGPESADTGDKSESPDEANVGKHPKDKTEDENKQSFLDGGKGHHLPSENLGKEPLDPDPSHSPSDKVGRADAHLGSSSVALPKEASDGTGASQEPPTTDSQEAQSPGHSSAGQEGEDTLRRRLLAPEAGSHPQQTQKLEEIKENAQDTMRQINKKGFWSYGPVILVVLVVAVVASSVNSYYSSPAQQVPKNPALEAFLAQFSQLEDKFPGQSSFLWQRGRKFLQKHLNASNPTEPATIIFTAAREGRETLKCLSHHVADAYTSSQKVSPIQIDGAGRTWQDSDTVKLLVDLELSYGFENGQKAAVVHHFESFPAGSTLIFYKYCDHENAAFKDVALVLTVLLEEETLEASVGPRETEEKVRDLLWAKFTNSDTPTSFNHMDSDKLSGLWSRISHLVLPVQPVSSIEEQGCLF
Chain of Epidermal growth factor receptor (Homo sapiens) (P00533 whole entry, looked up): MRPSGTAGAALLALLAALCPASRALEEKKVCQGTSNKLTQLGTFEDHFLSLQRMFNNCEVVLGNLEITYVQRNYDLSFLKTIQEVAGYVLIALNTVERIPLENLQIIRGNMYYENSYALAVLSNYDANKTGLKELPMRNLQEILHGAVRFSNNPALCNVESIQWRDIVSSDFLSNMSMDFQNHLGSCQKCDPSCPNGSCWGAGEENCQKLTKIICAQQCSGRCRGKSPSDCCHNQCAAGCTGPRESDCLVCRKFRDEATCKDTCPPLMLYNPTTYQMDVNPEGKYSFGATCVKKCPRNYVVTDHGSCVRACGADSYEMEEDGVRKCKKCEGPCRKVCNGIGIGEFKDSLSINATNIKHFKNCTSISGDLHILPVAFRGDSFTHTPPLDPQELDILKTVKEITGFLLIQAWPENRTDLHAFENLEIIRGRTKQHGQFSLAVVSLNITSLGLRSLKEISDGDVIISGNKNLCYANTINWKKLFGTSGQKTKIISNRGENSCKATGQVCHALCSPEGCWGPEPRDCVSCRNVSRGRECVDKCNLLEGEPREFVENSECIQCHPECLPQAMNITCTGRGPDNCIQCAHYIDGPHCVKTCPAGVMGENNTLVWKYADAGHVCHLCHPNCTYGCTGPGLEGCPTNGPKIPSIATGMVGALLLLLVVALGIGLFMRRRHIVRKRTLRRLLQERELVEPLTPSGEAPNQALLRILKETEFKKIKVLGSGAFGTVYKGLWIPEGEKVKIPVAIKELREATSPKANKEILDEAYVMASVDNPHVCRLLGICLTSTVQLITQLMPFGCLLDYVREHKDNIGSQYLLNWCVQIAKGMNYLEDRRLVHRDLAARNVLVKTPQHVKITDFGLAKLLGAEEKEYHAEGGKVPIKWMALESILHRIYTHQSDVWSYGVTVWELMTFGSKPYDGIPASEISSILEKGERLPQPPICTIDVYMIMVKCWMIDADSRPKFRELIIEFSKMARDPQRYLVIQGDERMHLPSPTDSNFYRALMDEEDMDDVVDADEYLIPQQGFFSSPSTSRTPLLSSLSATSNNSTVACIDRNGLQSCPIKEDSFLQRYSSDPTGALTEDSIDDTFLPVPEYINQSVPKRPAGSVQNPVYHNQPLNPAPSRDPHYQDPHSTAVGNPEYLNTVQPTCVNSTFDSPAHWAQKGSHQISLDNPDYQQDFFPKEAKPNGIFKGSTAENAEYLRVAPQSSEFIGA

Take `CC(C)c1ccc(NN2C(C(O)c3ccc4c(c3)OCO4)C=CC3C(=O)N(c4ccccc4)C(=O)C32)cc1` (stereo not given): the composite z-score in assay [1] is 1.21; in assay [5] it was 3.5; in assay [7], 0.304; in [8], 1.01; in assay [9], 1.1; in assay [10], -0.0845. In addition, the composite z-score in assay [11] came out at 1.19; in assay [12], 0.521; in [13], 0.944; in assay [15], 0.584; in assay [16], 1.18; in assay [17], 0.407. Also, the values for the composite z-score in assay [18], in assay [19] and in assay [20] were 0.886, 0.263 and 0.581, respectively. Further, the z-score was -0.0261 (inactive) in assay [2]; 0.0855 (inactive) in assay [3]; 0.599 (inactive) in assay [4]; 0.0026 (inactive) in assay [6]; 1.18 (inactive) in assay [14].
On to `CC(C)N1CC=CC23O[C@@H]4C=CCCOC(=O)C4[C@H]2C(=O)N(CCCCCCO)[C@@H]3C1=O` (stereo not given in full), for which the composite z-score in [1] is 0.613; in assay [5], 1.94; in [7], -0.233; in assay [8], -0.984; in assay [9], -0.0917; in [10], -0.297. Further, the composite z-score in assay [11] is 0.627; in assay [12], -0.201; in assay [13], 0.587; in [15], -1.03; in assay [16], -1.13; in assay [17], -1.13. Also, the composite z-score in assay [18] is -1.22; in [19], -1.59; in [20], 0.12. The z-score in [2] was 0.653 (inactive); in assay [3] it was 0.159 (inactive); in [4], 0.121 (inactive); in [6], -0.0822 (inactive); in [14], 1.59 (inactive).
As to `CO[C@H]1COC(=O)[C@H](C)COC(=O)CC=C[C@@H](C)[C@H](OC)COC(=O)CC=C[C@@H]1C`, the composite z-score in assay [1] is 0.438; in assay [5] it was -0.798; in assay [7] it was -0.233; in assay [8], 0.638; in assay [9] it was 0.336; in assay [10] it was -0.0302. For the same compound, the composite z-score in assay [11] was 0.864; in [12], -0.466; in [13], -1.28; in [15], 0.207; in assay [16] it was 0.432; in assay [17] it was 1.47. Further, the composite z-score stood at 1.32 in assay [18], 1.02 in assay [19] and 1.28 in [20]. The z-score in assay [2] is 0.0305 (inactive); in assay [3] it was -0.818 (inactive); in assay [4], -0.147 (inactive); in [6] it was 0.614 (inactive); in assay [14], 0.0172 (inactive).
Regarding `COc1ccc(O[C@H]2C=C[C@@H](c3ccccc3)O[C@@H]2COC(=O)N2CCCCC2)cc1`, the composite z-score in assay [1] is 0.38; in assay [5], -0.616; in assay [7] it was 0.0116; in assay [8], 0.0935; in [9], -1.08; in assay [10], -0.0527. The composite z-score in assay [11] is -0.0945; in assay [12] it was -0.173; in [13], -0.225; in [15], -0.398; in assay [16], -0.732; in [17], 0.0392. For the same compound, the composite z-score in [18] was -0.0999; in assay [19], 0.0004; in assay [20], 1.42. The z-score is 0.523 (inactive) in [2]; -0.897 (inactive) in assay [3]; 0.156 (inactive) in assay [4]; 0.555 (inactive) in assay [6]; 0.757 (inactive) in assay [14].
In the case of `CCN1C(=O)[C@H]2[C@H]3[C@H](O)[C@H](O)CC(=NOCc4ccccc4)[C@H]3CC[C@H]2C1=O`, the composite z-score in [1] is -0.204; in assay [5] it was 0.21; in [7] it was -0.386; in assay [8], 0.863; in assay [9], 0.469; in [10], -0.0953. In addition, the composite z-score in [11] is 0.18; in [12], -0.237; in assay [13] it was -0.278; in assay [15], 0.47; in [16] it was 0.0166; in [17], 0.0741. Also, the results for the composite z-score in [18], in assay [19] and in [20] were -0.257, 0.132 and -0.114, respectively. Besides, the z-score in [2] was -0.896 (inactive); in [3] it was -0.337 (inactive); in [4], -0.262 (inactive); in [6] it was 0.632 (inactive); in assay [14] it was 0.462 (inactive).
